MCF10A rerep = DNA re-replication induction in MCF 10a cells. Potency, µM (series often up to 46.1 µM), for inactives: top-dose activity, positive = re-replication, usual class: activators. 350,000 tested, 2.9% active. MCF 10A DNA re-replication, Hoechst nuclear intensity, 48 h; further: % of control where 0% means no effect; nearly all actives have a fitted effect of over 50% in size
SW480 rerep = inducers of DNA re-replication in SW480 colon cancer cells; 340,000 tested, 1.8% active; SW480 DNA re-replication, Hoechst DNA content imaging, 48 h; Potency, µM (top dose mostly 46.1 µM), inactives show top-dose re-replication activation, actives largely listed as activators; further: % of control where 0% means no effect; nearly all actives have a fitted effect of over 55% in size
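DNA re-replication was detected as more nuclei of elevated Hoechst intensity after 48 hr exposure to compound (23 nL pinned per well of 250 cells).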
KB-3-1 tox = kills parental KB-3-1 adenocarcinoma cells; KB-3-1 viability, CellTiter-Glo ATP luminescence, 72 h; Potency, µM (titrated, usually from 46.1 µM), hits mostly cytotoxic; 400,000 tested, 1.4% active; AID 1347075; further: on the % scale 0 is the no-effect control and ±100 the full control effect; nearly all actives have a fitted effect of over 60% in size
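72 h, 37 °C compound treatment of KB-3-1 parental cells; CellTiter-Glo added, 10 min, luminescence read. Data corrected against DMSO-only plates and normalized before curve fitting.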
HT1080NT lethal = kills 2HG-producing HT-1080-NT fibrosarcoma cells. Potency, µM (highest dose often 46.1 µM), inactives show at the top dose activity, negative = less viability, hits mostly cytotoxic. AID 686970. HT-1080-NT fibrosarcoma viability, CellTiter-Glo ATP luminescence, 48 h. 360,000 tested, 1.6% active;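 further: NT is the 2HG producing partner of a matched IDH1 knockdown line; 0% = DMSO-treated cells and -100% = media-only wells without cells; nearly all actives have a fitted effect of over 55% in size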
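Toxicity toward the 2HG-producing NT line was scored as %Activity, normalised to DMSO and no-cell wells, from CellTiter-Glo luminescence after 48 hours' treatment.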
KB-V1 cytotox = kills drug-selected multidrug resistant KB-V1 cells; 400,000 tested, 3.4% active; KB-V1 MDR cells viability, CellTiter-Glo, 72 h; Potency, µM (top dose mostly 46.1 µM), usual class: cytotoxic; further: on the % scale 0 is the no-effect control and ±100 the full control effect; nearly all actives have a fitted effect of over 60% in size
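Compound-treated KB-V1 multidrug-resistant cells, 72 h, 37 degrees C; viability by CellTiter-Glo. Fitted qHTS curves give the values.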
HT1080 IDH1KD tx = toxicity to HT-1080 IDH1 knockdown cells (counter line); HT-1080 IDH1 knockdown viability, ATP luminescence, 48 h; Potency, µM (highest dose often 46.1 µM), for inactives: top-dose activity, negative = toxicity, actives largely listed as cytotoxic; 360,000 tested, 2% active; AID 686971;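 further: 0% = DMSO wells and -100% = cell-free medium wells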
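Luminescent ATP read-out (CellTiter-Glo, 10 min at room temperature) after 48 h compound exposure at 37 °C gave viability of IDH1-knockdown HT-1080 cells. Activity was normalised to DMSO and cell-free wells, then fitted as concentration-response curves.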
* marks the source's active call; other numbers are inactive results; i = inactive; ? = inconclusive; / = not tested or not shown; ! = repeats disagree; [ ] = dose if it differs, or a comment. Most compounds without a hit are left out; they make up all but 7.9% or so of the library. The call rests on the fitted dose curve; in most records, active means well fitted curve in the direction sought with a large enough effect; inconclusive means small, poorly fitted or top-dose-only effect, or another doubt; inactive means no such curve, though single readings can be large; an effect the other way counts as inactive or inconclusive. Potency means the concentration at half of the fitted maximal effect.

SMILES	MCF10A rerep	SW480 rerep	KB-3-1 tox	HT1080NT lethal	KB-V1 cytotox	HT1080 IDH1KD tx
COc1cccc(NS(=O)(=O)c2ccc3[nH]cc(C(=O)NCCC(C)C)c(=O)c3c2)c1	17%	-4%	?	12µM*	i	?
COC(=O)c1c(NC(=O)Cc2ccccc2)sc2c1C(C(=O)OC)CC2 (centres undefined)	19%	-11%	i	17%	i	0%
COc1ccc(C(=O)Nc2sc3c(c2C#N)CCN(C(C)=O)C3)cc1	23µM*	23µM*	8.2µM*	8.2µM*	?	5.8µM*
COc1ccc(-c2cc(C(F)(F)F)n3nc(C(=O)NCCN4CCOCC4)cc3n2)cc1	-7%	-5%	i	1%	i	-7%
CC(C)(CNC(=S)NCCc1ccccc1)CNC(=S)NCCc1ccccc1	23µM*	?	?	?	i	?
COc1ccc2cc(CN(Cc3ccco3)Cc3nnnn3C3CCCCC3)c(=O)[nH]c2c1	35%	?	i	?	?	?
CC(C)CC(c1nnnn1CC1CCCO1)N1CCN(C2CCCC2)CC1 (centres undefined)	1%	-1%	i	8%	i	11%
CCN(CC)S(=O)(=O)c1ccc(C)c(NC(=O)CSc2nc3ccc(C)cc3[nH]2)c1	5%	/	i	-23%	15µM*	-29%
CSc1cccc(CN2CCC(CO)(Cc3cccc(C(F)(F)F)c3)CC2)c1	?	21%	i	21µM*	?	16µM*
C=CCOc1nc2c(c(=O)n(C)c(=O)n2C)n1Cc1ccccc1Cl	?	-3%	?	5%[9.24 µM]	7.3µM*	?
CCOC(=O)Cn1nc(C)cc1NC(=O)c1cc(OC)c(OC)c(OC)c1	23µM*	-2%	i	-29%	i	-8%
CCOP(=O)(OCC)C(NC(C)=O)C(=O)c1ccccc1 (centres undefined)	32%	0%	i	1%	?	-2%
CC1(C)C2([N+](=O)[O-])CN3CC1([N+](=O)[O-])CN(C2)C3C(O)C(O)C(O)CO (centres undefined)	-2%	10µM*	i	-5%	i	12%
Cc1ccccc1NC(=O)CSc1nc(-c2ccc(F)cc2)nc2c1Cc1ccccc1O2	/	/	i	/	?	/
COc1ccc(-c2nc3ccc(C)cn3c2Cc2cccc(Cl)c2)cc1OC	/	/	i	?	?	18µM*
CCc1ccc(NC(=O)C(CC)Sc2nc3cc4c(cc3c(=O)n2Cc2ccco2)OCO4)cc1 (centres undefined)	18µM*	?	?	-22%	?	-20%
CCOC(=O)CC(=O)CSc1nc(-c2cccnc2)ccc1C#N	-5%	-18%	i	16%	i	28%
Cc1ccc(CNC(=O)CN2C(=O)C3CCCCN3c3ccc(C(=O)N(C)C)cc32)cc1 (centres undefined)	/	/	i	/	i	/
CN(CC(=O)Nc1ccc(Cl)cc1)CC(=O)N1CCc2ccccc21	/	/	?	5%	i	0%
Cc1ccc(-c2nnn3c2nc(N2CCC(C)CC2)c2ccccc23)cc1	/	/	i	/	i	/
CN(C)C(=O)c1ccc2c(c1[N+](=O)[O-])C(=O)c1ccccc1C2=O	?	/	i	-18%	?	-16%
Cc1cc(-c2cc(-c3ccc(Cl)cc3)nc(N)c2C#N)co1	2.6µM*	7.3µM*	i	?	i	?
CCOC(=O)c1cc(C#N)c(Oc2cccc(C(F)(F)F)c2)nc1-c1ccccc1	?	6%	i	0%	i	-14%
Cc1cc(C(=O)C(C)OC(=O)c2ccc(NC(=O)CC#N)cc2)c(C)n1-c1ccc(OC(F)F)cc1 (centres undefined)	6%	22%	2.9µM*	-19%	18µM*	26µM*
COC(=O)C1CSC(C)(C)C(=O)N1 (centres undefined)	0.92µM*	-41%	i	0%	i	8%
SMILES	MCF10A rerep	SW480 rerep	KB-3-1 tox	HT1080NT lethal	KB-V1 cytotox	HT1080 IDH1KD tx
Cc1ccccc1-n1cnc2cc(NCc3cccs3)ccc21	?	18µM*	?	-28%	i	?
COc1ccccc1/C=C/c1nc2ccccc2o1	/	/	?	/	i	/
CC1(C)NC(=O)N(CCCCOc2ccc(Cl)cc2C=O)C1=O	15%	?	i	23µM*	i	?
Cc1cc(Nc2cccc(F)c2)nc(NCc2ccccc2)n1	?	?	?	?	8.2µM*	?
COc1ccc2cc(C#N)c(SCC(=O)N3CC(=O)Nc4ccccc43)nc2c1	21µM*	?	7.3µM*	0%	i	-8%
Fc1ccccc1COc1cccc(/C=N/n2cnnc2)c1	4%	-3%	i	-3%	13µM*	4%
CC(C)(C)c1ccc(S(=O)(=O)N2CCN(Cc3noc(CCC(=O)N4CCCCC4)n3)CC2)cc1	/	/	i	/	i	/
CCOC(=O)CSc1cc(CS(=O)(=O)c2ccccc2)nc(-c2ccccc2)n1	-2%	4%	i	7%	i	4%
Cn1ncc(C(=O)N2CCN(c3ccccc3)CC2)c1C1CCN(C(=O)OC(C)(C)C)CC1	/	/	i	/	i	/
O=C(CSc1ncnc2c1oc1ccccc12)Nc1cccc(F)c1	?	-3%	i	-12%	i	-16%
Cc1cccc(-c2nc(Nc3ccc(N4CCOCC4)cc3)c3ccccc3n2)c1	21µM*	-1%	i	-21%	?	?
